Only some compounds are listed: those with a hit (about 3.3% of all), similar ones and a draw of the others.
AmpC no deterg: qHTS Inhibitors of AmpC Beta-Lactamase (assay without detergent); AmpC nitrocefin hydrolysis, absorbance 480 nm, 0.0001% Triton; Potency, µM (doses to about 57.1 µM), without a hit: at the highest dose activity change, negative = inhibition, most hits filed as inhibitors; hit rate 0.52% among 330,000; AID 485341, 2010;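 further: plate controls were no compound for no effect and no enzyme for full effect; nearly all actives have a fitted effect of over 20% in size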
Target sequence (P00811 whole entry, looked up): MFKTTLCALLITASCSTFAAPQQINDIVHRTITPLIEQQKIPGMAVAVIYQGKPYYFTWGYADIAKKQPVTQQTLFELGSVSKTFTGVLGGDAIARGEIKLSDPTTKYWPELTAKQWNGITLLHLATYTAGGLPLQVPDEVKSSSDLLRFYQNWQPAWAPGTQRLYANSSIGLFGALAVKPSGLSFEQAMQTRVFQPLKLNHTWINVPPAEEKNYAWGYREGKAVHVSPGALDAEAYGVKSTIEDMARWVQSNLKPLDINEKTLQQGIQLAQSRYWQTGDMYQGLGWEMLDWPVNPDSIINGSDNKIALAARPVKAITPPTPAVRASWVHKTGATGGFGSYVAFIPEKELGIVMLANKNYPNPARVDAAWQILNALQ
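20 mM phosphate pH 7.0 + 0.01% (detergent screen) or 0.0001% Triton X-100; 5.3 nM AmpC reagent; cpd preinc 15 min RT; nitrocefin (800 uM stock) to start; A480 q20 s × 4 min; Activity was normalised to no-enzyme and no-compound control wells.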
Sm TGR block: qHTS Assay for the Inhibitors of Schistosoma Mansoni Peroxiredoxins | purified TGR, DTNB reduction, TNB absorbance 405 nm | Potency, µM (highest dose often 114 µM), for the others: at the top dose activity change, negative = inhibition, actives largely listed as inhibitors | hit rate 3% among 360,000 | AID 485364, 2010; further: nearly all actives have a fitted effect of over 60% in size
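Kinetic colorimetric format: TGR-catalysed, NADPH-driven DTNB reduction monitored via TNB absorbance. Enzyme dispensed at 20 nM; compound exposure 15 min at room temperature before reaction start.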
AmpC inh detg: qHTS Inhibitors of AmpC Beta-Lactamase (assay with detergent); AmpC hydrolysis of nitrocefin, absorbance 480 nm, 0.01% Triton; P00811; hit rate 0.041% among 370,000; Potency, µM (titrated, usually from 114 µM), for inactives: at the highest dose activity change, negative = inhibition, most hits filed as inhibitors;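 further: 0% = no-compound wells and -100% = no-enzyme wells; nearly all actives have a fitted effect of over 25% in size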
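20 mM phosphate pH 7.0 + 0.01% (detergent screen) or 0.0001% Triton X-100; 5.3 nM AmpC reagent; cpd preinc 15 min RT; nitrocefin (800 uM stock) to start; A480 q20 s × 4 min; Activity was normalised to no-enzyme and no-compound control wells.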
* marks the source's active call; other numbers are inactive results; ? = inconclusive; / = no result given. The call rests on the fitted dose curve; in most records, active means well fitted curve in the direction sought with a large enough effect; inconclusive means small, poorly fitted or top-dose-only effect, or another doubt; inactive means no such curve, though single readings can be large; an effect the other way counts as inactive or inconclusive. Unless noted, on the % scale 0 is the no-effect control and ±100 the full control effect; potency means the concentration at half of the fitted maximal effect.

SMILES	AmpC no deterg	Sm TGR block	AmpC inh detg
O=C(NCC1CCCCC1)c1cc2ccccc2cc1O	14.1µM*	1.2%	2.1%
COc1ccccc1NC(=O)c1ccc(NC(=O)COC(=O)C(C)C)cc1	-27.5%	31.6µM*	-5.1%
NC(N)=NS(=O)(=O)c1ccc(NC(=S)NC(=O)c2ccccc2)cc1	-16.7%	15.8µM*	-7.2%
O=C(CCl)Nc1c2c(nn1-c1ccccc1)CSC2	-14.1%	10µM*	2.0%
CCOc1cc(/C=C2/C(=O)ON=C2C)cc(Br)c1O	-4.3%	-31.2%	-0.3%
Cc1ccc(C(=O)c2c3ccc(C(F)(F)F)cc3[n+]([O-])n2CCCN)cc1	43.2%	-25.3%	-10.4%
COc1ccc(CCN(C)Cc2cccc3ccccc23)cc1OC	11.8%	12.9%	-11.3%
Nc1ccccc1SC1CC(=O)N(c2ccccc2Cl)C1=O (stereo not drawn)	-6.3%	-1.7%	-1.2%
O=c1c2c([nH]c3ccccc13)CCCC2	-9.2%	3.6%	-11.1%
CCC(C)NC(=O)CSc1nc2cc3c(cc2c(=O)n1CCCC(=O)NCCc1ccc(OC)c(OC)c1)OCO3 (stereo not drawn)	/	0.5%	-6.7%
CCCn1c(O)c(CN2CCCCC2)c(C)c(C#N)c1=O	-20.0%	-29.1%	-19.2%
CC(C)OC(=O)CN1C(=O)S/C(=C/c2ccc(N3CCCCC3)o2)C1=O	15.7%	6.31µM*	-7.1%
CCc1ccc(NC(=O)CSc2nnc(Cc3cccn3C)n2-c2ccc(F)cc2)cc1	12.6µM*	?	-17.1%
CC1=C(C(=O)N2CCOCC2)C(c2ccsc2)C2=C(CCCC2=O)N1 (stereo not drawn)	-13.8%	44.7µM*	2.3%
CCOC(=O)c1ccc(NC(=O)c2cc(=O)c3ccc(C)c(C)c3o2)cc1	/	3.4%	-3.4%
NC(=O)CSc1ncc2c(n1)-c1ccccc1N(Cc1cccc(F)c1)S2(=O)=O	/	-1.0%	-4.6%
Cc1nc2nc(SCC(=O)NCCc3ccc(Cl)cc3)nn2c(C)c1Cc1ccccc1	/	0.8%	-1.6%
CC(=O)NS(=O)(=O)c1ccc(NC(=O)/C=C/c2ccc(C)o2)cc1	-13.1%	/	4.8%
CC(/C=C/c1ccco1)=N\NC(=O)c1cc(C)[nH]n1	32.3%	28.2µM*	?
CCc1ccc(NS(=O)(=O)c2ccc3[nH]cc(C(=O)NCc4ccc(C)cc4)c(=O)c3c2)cc1	/	20.2%	0.0%
CC(C)c1ccc(C2CC(=O)N3CN(Cc4ccco4)CSC3=C2C#N)cc1 (stereo not drawn)	-0.6%	2.24µM*	?
N[C@@H](Cc1cc(Br)c(O)c(Br)c1)C(=O)O	-25.6%	25.1µM*	?
CCC1CO/C(=C(\C(Cl)=C(Cl)Cl)[N+](=O)[O-])N1Cc1ccc(Cl)nc1 (stereo not drawn)	-19.0%	0.0%	-13.8%
CCc1ccc(C2C(C(=O)Nc3ccc(Cl)cc3)=C(C)Nc3ncnn32)cc1 (stereo not drawn)	/	0.3%	4.5%
N#Cc1ccc(-c2cccs2)nc1SCc1ccc(Cl)cc1Cl	/	4.4%	-0.2%
SMILES	AmpC no deterg	Sm TGR block	AmpC inh detg
Cc1cc(C)n2c(Nc3cccc(C(F)(F)F)c3)c(-c3ccsc3)nc2n1	/	-0.4%	15.9%
CN(C)c1ccc(CNC(=O)c2cnc3sc(N4CCOCC4)nn3c2=O)cc1	/	-6.2%	-5.5%
COc1ccc(-c2cc(C(C)=O)c(C)n2CCC(=O)Nc2cccc(C)c2C)cc1	/	0.7%	4.2%
COc1ccc(OC)c(-c2nnc3n(Cc4ccc(C)cc4)c(=O)c4ccccc4n23)c1	/	-0.2%	24.4%
O=C(C1CCN(S(=O)(=O)Cc2ccccc2)CC1)N1CCN(c2ccccc2F)CC1	/	-2.1%	16.1%
CCOc1ccc(-c2c(C)nn3c(C)c(C(=O)Nc4ccccc4C(=O)OC)cnc23)cc1OCC	/	9.7%	0.8%
COc1cc(/C=C/C(=O)OCC(=O)NCc2ccco2)ccc1O	-22.1%	28.2µM*	-19.3%
CCCn1cc2c(c1-c1ccc(C)cc1)c(=O)n(C)c(=O)n2C	6.5%	0.0%	-3.1%
CC(C)c1ccc(OCc2cc(=O)n3c(-c4ccccc4)csc3n2)cc1	/	-2.7%	3.7%
Cc1ccccc1Nc1c(-c2ccc(Br)o2)nc2ccc(Cl)cn12	/	?	-3.2%

Source: PubChem BioAssay
